About 83,000 compounds went through this panel and 20% of them were active in at least one assay; those are over-represented in the sample as a whole.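 Negative percent growth values reflect cell death: -40 means 40% of the cells present at the start died, and -100 means all died.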 Unmarked numbers belong to inactive results. The source made the active and inactive calls.
test system: M14 melanoma; experiment: NCI-60 one-dose screen, 48 h (100 = growth as untreated, 0 = no growth, -100 = all killed); settings: 10 µM unless noted
Protocol: Growth inhibition of the M14 human tumor cell line is measured as a screen for anti-cancer activity. Cells are grown in 96 well plates and exposed to the test compound for 48 hours. Compounds are tested at a single concentration, which is 10^-5 M for most compounds. The reported endpoint is percent growth (GI% or GIPRCNT), where numbers from 0 - 100% represent growth inhibition, and numbers from -100% - 0 represent cell death. For example, a value of 40 represents 60% growth inhibition. A value of 0 means no net growth occurred over the course of the experiment. A value of -40 indicates 40% of cells at the beginning of the experiment died by the end of the experiment. A value of -100 means all cells are dead at the end of the experiment.
NCI-60 Human Tumor Cell Lines Screen was performed using the standard one-dose NCI protocol, which is described in more detail at https://dtp.cancer.gov/discovery_development/nci-60/default.htm.
Compounds with GIPRCNT values below 10 were considered active. Activity score was based on GIPRCNT using the following formula: […]
Score is 0 for GIPRCNT values of 100 or above, 50 for GIPRCNT values of 0, and 100 for GIPRCNT values of -100.

Row | SMILES | growth
1 | COc1ccc(-c2nc(C#N)c(NCC(c3ccco3)N3CCCC3)o2)cc1 (stereo not given) | 12.6%
2 | CC(C)NS(=O)(=O)c1cccc(-c2ccc3c4c(n(CCCN(C)C)c(=O)c3c2)-c2ccccc2C4=O)c1 | 104%
3 | Cc1cc(C)c(NC(=O)c2sc3nc4c(cc3c2N)CCCCCC4)c(C)c1 | 27%
4 | CC(C)(C)c1nn(-c2ccccc2)c2c1COCN2Cc1ccc(Cl)cc1 | 91.8%
5 | Cn1cc(-c2ccc3c(c2)ncn3-c2ccc(CC(=O)Nc3cc(C(C)(C)C)on3)cc2)cn1 | 19.5%
6 | COc1ccc(/C=C/C(=O)C(CC2CCC2)C(=O)/C=C/c2ccc(OC)c(OC)c2)cc1OC | 5.19% (active)
7 | CCOC(=O)c1c(C)nc2c(c1N)/C(=C/c1cccs1)C(=O)N2Cc1ccccc1 | 73.8%
8 | CCN(CC)c1ccc2c(c1)Oc1nc(N)c(C#N)c(N)c1C2Sc1ccc(OC)cc1 (stereo not given) | -16.2% (active)
9 | O=C(Nc1cc(Br)ccn1)c1cc2cc(Nc3nc(-c4ccccc4)nc4ccccc34)ccc2oc1=O | 102%
10 | O=C(/C(=C/c1ccc([N+](=O)[O-])cc1)SCc1ccccc1)c1ccc(Cl)cc1 | 67.3%
11 | O=C(Nc1cc(Nc2ncccc2-c2ncnc3nc[nH]c23)ccc1F)c1cc(C(F)(F)F)cc(C(F)(F)F)c1 | -41.7% (active)
12 | C#CCOC(=O)[C@]1(C)CCC[C@]2(C)[C@H]3C[C@H]4C(C(C)C)=C[C@]3(CC[C@H]21)[C@@H]1C(=O)CCC(=O)[C@@H]14 | 91.9%
13 | COc1cc(-c2nn(-c3ccc(Br)cc3)cc2CO)ccc1O | 102%
14 | O=c1[nH]c2ccccc2cc1-c1nc2ccc(Cl)cc2[nH]1 | 40.8%
15 | CCCCCCC/C=C/[C@H]1O[C@]23C(=O)C[C@@]4(C[C@@H](OC5OC(CO)C(O)C(O)C5O)C[C@@H]4[C@H]2C=C1C)OC3=O (stereo not given in full) | -12.2% (active)
16 | NCCCn1c2c(c3cc(-c4ccn[nH]4)ccc3c1=O)C(=O)c1ccccc1-2 | 74.8%
17 | COc1ccc(-c2cs/c(=N\N=C\c3ccc(O)cc3O)n2/N=C/c2ccc(O)cc2O)cc1 | -19% (active)
18 | COc1ccc([C@H]2[C@@H](F)C(=O)N2c2cc(OC)c(OC)c(OC)c2)cc1F | 1.91% (active)
19 | N#CC1C(c2ccc(Cl)cc2)=Nc2c(c(-c3ccccc3)nn2-c2ccccc2)C12C(=O)Nc1ccc(Cl)cc12 (stereo not given) | 34.6%
20 | CCCn1c(N)c(C(N)=O)sc1=S | 103%

Row | SMILES | growth
21 | C[C@H]1[C@H](C)CC[C@]2(C(=O)OCCOCCOCC[P+](c3ccccc3)(c3ccccc3)c3ccccc3)CC[C@]3(C)C(=CC[C@@H]4[C@@]5(C)CC[C@H](OC(=O)C(Cl)Cl)C(C)(C)[C@@H]5CC[C@]43C)[C@H]12 | 8.99% (active)
22 | CCCNc1nc(C)[nH]c(=O)c1S | 109%
23 | S=c1ssnc1-c1cc2ccccc2o1 | 52.4%
24 | O=C1CC23OC(C(O)c4ccccc4N12)C1C(c2ccccc2)=NOC13 (stereo not given) | 16.1%
25 | COc1ccc(/C=C/C(=O)c2ccc(NC(=O)CSc3nnc(-c4ccc(OC)c(OC)c4)n3-c3ccccc3)cc2)cc1 | 36.2%
26 | C=C1C(=O)O[C@H]2[C@H]1CC/C(C=Nc1c(N)cc(C(F)(F)F)cc1Br)=C\CC[C@@]1(C)O[C@@H]21 | -46.3% (active)
27 | COc1ccc(OCC(=O)OC(C)C)cc1 | 98.6%
28 | COc1cccc(NC(=O)Nc2ccc(Nc3ncnc4[nH]c(C)c(C)c34)cc2)c1 | 106%
29 | CN1CCN(S(=O)(=O)O[C@@H]2C(=O)N(c3cc4c5ccccc5ccc4c4ccccc34)[C@H]2c2ccc(F)cn2)CC1 | 90.9%
30 | N#Cc1c(-c2ccc(F)cc2)nc(N=Nc2c(O)[nH]c3ccccc23)nc1N1CCOCC1 | 72.3%
31 | Nc1cc(N)nc(SCC(=O)O)n1 | 102%
32 | Cc1cc(NC(=O)CNc2nc(Oc3ccc(F)cc3)nc(-c3ccc(F)cc3)n2)ccc1Cl | 104%
33 | COc1ccc2nc3c(n2c1)C(=O)C(=O)c1ccccc1-3 | -82.9% (active)
34 | Cc1ccc2nc3nc4ccc[nH]c4cc3c2c1 | 110%
35 | CCOC(=O)c1c(C)nc2c(c1N)/C(=C/c1ccc[nH]1)C(=O)N2Cc1ccc(C(F)(F)F)cc1 | 69.8%
36 | COc1cc(C2=NN(c3ccccc3)C(c3cccc(Nc4ccnc5cc(C(F)(F)F)ccc45)c3)C2)cc(OC)c1OC (stereo not given) | 92.9%
37 | COc1ccc2oc(=O)cc(-c3nc4ccc(N)cc4[nH]3)c2c1 | 114%
38 | COc1cc2c(cc1OCCCOc1cc3c(cc1OC)C(=O)N1CC(F)(F)C[C@H]1C=N3)N=C[C@@H]1CC(F)(F)CN1C2=O | -0.895% (active)
39 | N#CC(C#N)=C1NC(c2ccccc2)=C(c2ccccc2)C(c2ccccc2Cl)=C1C#N | 106%
40 | O=C(CCl)N1CCCc2ccccc21 | 93.9%
